# The list is not random: actives were taken first. Their share in the collection is about 21%.
# HCMV inh = blocks human cytomegalovirus replication; HFF cells, HCMV-luciferase reporter, 72 h; active compounds read low; activity change, negative = inhibition, % at 57.5 µM; actives 4.5% (n = 410,000); AID 1259415; in the data active = activity change below about -60%; inconclusive = no clear call, values can overlap the other calls; inactive = above about -39%; note: % is set by controls: 0 for no effect and ±100 for the full control effect
#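 Inhibition of viral replication was scored as loss of reporter luminescence in HFFs infected with HCMV-luciferase (MOI 1 PFU/cell) for 72 h; compounds tested at 2 doses, normalized to buffer and Salinomycin controls.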
# Pf growth 48h = inhibits P. falciparum growth in the first generation, 48 h; AID 504832; actives 5.9% (n = 310,000); P. falciparum luciferase growth in erythrocytes, 48 h; Potency, µM (doses to about 28.7 µM), for inactives: at the highest dose activity change, negative = inhibition, most hits filed as inhibitors; note: potency is the fitted concentration of half-maximal effect; % is set by controls: 0 for no effect and ±100 for the full control effect
#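 Growth was read as firefly luciferase luminescence after a 48 h, 37 C, 5% CO2 exposure of compounds to reporter-bearing P. falciparum cultures (0.1% parasitemia, 2% hematocrit final) in Albumax-supplemented RPMI 1640.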
# Cycloheximide cs = counter-screen for Shiga toxin inhibitors: cycloheximide protein synthesis inhibition; cell reporter, cycloheximide protein synthesis inhibition counterscreen; actives 12% (n = 300,000); max response, %; in the data active = max response mostly above about 13%, no sharp cut-off; inactive = mostly below about 14%; note: read at 38.3 µM for the half of the compounds with a filed dose; 0% is about no effect
# Pf growth 96h = inhibits malaria parasite growth, 96 h; P. falciparum luciferase reporter growth, 96 h; Potency, µM (series often up to 28.7 µM), inactives show at the highest dose activity change, negative = inhibition, most hits filed as inhibitors; actives 6.9% (n = 320,000); AID 504834; note: potency is the fitted concentration of half-maximal effect; % is set by controls: 0 for no effect and ±100 for the full control effect
#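 Two parasite generations (96 h, 37 C, 5% CO2) of compound exposure in infected erythrocytes (0.05% parasitemia, 2% hematocrit). Luciferase-reporter P. falciparum; decreased luminescence indicates inhibited growth, aimed at apicoplast-acting delayed death.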
# HCV inhibitor = inhibitors of hepatitis C virus infection. Huh7.5.1 HCVcc-Cre infection, luciferase reporter, 44 h. Potency, µM (highest dose often 41.8 µM), without a hit: at the top dose activity change, negative = inhibition, usual class: inhibitors. actives 3.4% (n = 340,000). AID 651820; note: potency is the fitted concentration of half-maximal effect; % is set by controls: 0 for no effect and ±100 for the full control effect
#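 Antiviral activity was scored by luciferase reporter output from cells infected with HCVcc-Cre (~0.5 moi) in presence of compound, 44 h infection period, cells seeded 1,000/well 4 h prior.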
# Shiga inhibitor = Shiga toxin inhibition; Vero cells, Shiga toxin protein synthesis inhibition reporter; actives 9.2% (n = 290,000); inhibition, % at 38.7 µM; in the data active = inhibition mostly above about 28%, no sharp cut-off; inactive = mostly below about 43%; note: 0% is about no effect
# * = called active by the depositor; ? = inconclusive; · = no result shown. Unless noted, calls come from the whole dose curve; as a rule, active = well fitted inhibition curve with a large enough effect; inconclusive = small, poorly fitted or top-dose-only effect, or another doubt; inactive = no such curve, though single readings can be large or run the other way.
SMILES,HCMV inh,Pf growth 48h,Cycloheximide cs,Pf growth 96h,HCV inhibitor,Shiga inhibitor
CCCCNc1ncnc2c1cnn2-c1ccccc1,104.4,116.8%,60.9*,11.7µM*,?,91.9*
CC(C1CCN(Cc2nc(C3CC3)no2)CC1)N1CCOCC1 (stereo not drawn),16.6,7.5%,-2.2,13.1µM*,4.9%,-21.0
O=C(Nc1ccccc1N1CCOCC1)C1(c2ccc(Cl)cc2)CCC1,-66.0*,?,-2.5,?,-29.4%,-8.1
Cc1ccc2c(c1)c1c(c(=O)n(Cc3ccccc3)c(=O)n1Cc1ccccc1F)n2C,30.6,·,·,·,·,·
CC(C)c1ccc(NC(=S)NN2CCOCC2)cc1,97.0,104.9%,22.6*,?,10.7%,48.5*
COc1ccc(C(=O)NCC(=O)N/N=C/c2cn(C)c3ccccc23)cc1OC,146.9,1.0%,8.6,?,-5.7%,-3.1
CC1(C)SC(=S)N(NC(=O)Nc2cccc3ccccc23)C1N(O)C(=O)Nc1ccccc1 (stereo not drawn),-74.7*,?,-1.7,?,?,24.4
Cc1ccc(NC(=O)C(=O)NCC(c2cccnc2)N2CCN(C)CC2)cc1C (stereo not drawn),-23.0,·,·,·,·,·
COC(=O)CNC(c1ccccc1)c1cc(Br)ccc1NC(C)=O (stereo not drawn),-26.2,3.3%,-5.3,0.2%,4.0%,-2.5
O=C(NCc1csc(-c2cccs2)n1)c1cccc(Cl)c1,-16.6,46.6%,14.3*,45.4%,-11.6%,54.5
NC1=NCC(O)=C1c1nc2ccccc2[nH]1,-17.6,26.5%,1.3,10.0%,-3.2%,14.5
O=C(CCCOc1ccccc1)N1CCN(c2ccccn2)CC1,38.9,175.6%,26.8*,?,-1.8%,114.9*
Cn1c(=O)c2c(nc(SCC(=O)Nc3ccccc3F)n2Cc2ccccc2F)n(C)c1=O,10.6,·,·,·,·,·
COc1ccccc1CCNC(=O)c1ccc(Br)s1,-2.0,27.3%,37.1*,?,-21.9%,63.4*
S=C(Nc1ccc(Cl)cc1Cl)NC1CCCCC1,-16.6,33.5%,-0.5,-28.5%,?,-2.4
O=C(c1ccc2ccccc2c1)N1CCN(c2ccc(O)cc2)CC1,-33.7,-10.1%,-1.6,?,2.8%,-12.1
CC(C)(C)C1CCC2(CC1)SCC(=O)N2c1ccccc1 (stereo not drawn),-16.9,11.7µM*,1.1,95.0%,12.2%,-3.3
N/C(Cc1cccc2ccccc12)=N\OC(=O)COc1ccccc1,-15.1,6.2%,4.2,166.0%,32.5%,33.3
CCN(CC)c1ccc(NC(=O)c2ccco2)cc1,21.0,-10.9%,22.5*,-16.7%,5.1%,66.3*
O=c1c2cnn(-c3ccc(F)cc3)c2ncn1Cc1ccc(F)cc1,?,8.5%,-2.2,?,3.0%,-2.3
O=C(Cn1nnc2ccccc21)OCC(=O)c1ccc(Cl)cc1,-38.5,11.3%,2.3,85.6%,·,2.6
CCN(CC)c1ccc(/C=C(/C#N)C(=O)NCc2ccccc2)o1,15.1,56.6%,49.8*,?,?,101.6*
O=C(COc1cccc2cccnc12)Nc1cccc(S(=O)(=O)N2CCCC2)c1,-9.3,10.4µM*,·,?,10µM*,·
Cc1cc(Cl)cc(Cl)c1CNc1c([N+](=O)[O-])c(=O)oc2ccccc12,9.2,1.2%,-3.4,5.0%,11.4%,7.9
CCC(=O)c1ccc(O)c(CC=C(C)C)c1,-64.3*,?,-4.8,?,-16.6%,17.2
SMILES,HCMV inh,Pf growth 48h,Cycloheximide cs,Pf growth 96h,HCV inhibitor,Shiga inhibitor
Cc1ccc(NC(=O)CCC(=O)NNC(=O)c2ccccc2)c(C)c1,-37.3,19.1%,-5.0,0.0%,-27.0%,-3.5
CCNC(=S)Nc1cc(C)ccn1,-5.9,-9.4%,13.7,34.3%,3.0%,29.0*
CC(Nc1nc(-c2ccncc2)nc2ccccc12)c1ccccc1 (stereo not drawn),53.6,5.22µM*,-4.8,4.65µM*,?,-4.8
CCCNC(=O)C1(C)CCCN(C(=O)c2c(C)noc2C)C1 (stereo not drawn),-5.7,·,·,·,·,·
Cc1ccc(S(=O)(=O)NCCC(=O)Nc2ncccc2O)cc1C,-24.9,40.2%,·,-16.5%,?,·
Cc1ccccc1-c1cn(-c2ccccc2)c(=S)[nH]1,?,?,-4.1,?,-7.7%,5.6
Oc1ccc(Nc2ccnc3cc(Cl)ccc23)cc1,-11.7,1.04µM*,12.9,1.85µM*,-1.5%,52.1
CCO[C@@H]1OC(C(=O)N2CCN(Cc3ccccc3)CC2)=C[C@H](c2ccc(Br)cc2)[C@H]1CCCO,-5.6,?,1.1,13.1µM*,-15.5%,-8.0
Cn1c(N)c(C(=O)COC(=O)CNC(=O)c2ccccc2Cl)c(=O)n(C)c1=O,-9.2,?,·,-9.6%,9.2%,·
CCn1c(=N)n(CC(=O)c2ccco2)c2ccccc21,32.7,1.8%,9.5,·,-0.3%,0.3
CC(NC(=O)C(C(=O)c1cccc([N+](=O)[O-])c1)n1cc(Cl)ccc1=O)c1ccccc1 (stereo not drawn),61.4,-5.5%,-2.7,?,7.6%,-4.2
CN(Cc1ccccc1)CC(O)COc1ccc(CNCCCOc2cccnc2)cc1 (stereo not drawn),?,2.08µM*,-3.3,?,?,-13.9
O=C(N/N=C/c1ccc(N2CCOCC2)cc1)c1ccc(O)cc1,-34.8,31.5%,36.6*,-5.0%,?,72.9*
O=c1c2ccccc2oc2ccc(NCCCn3ccnc3)cc12,76.1,176.4%,32.5*,222.8%,?,54.4*
Fc1ccc(Br)cc1C1C=C(c2cccnc2)Nc2ncnn21 (stereo not drawn),·,·,0.4,7.3%,-16.6%,-12.6
Cc1nn2c(=O)cc(CN(C)c3ccccc3)nc2s1,17.6,·,·,·,·,·
CN(CCc1ccccn1)Cc1ccc(Cl)cc1Cl,31.3,50.0%,16.8*,39.6%,-4.4%,59.6
CC(=O)OCCN(CCCn1c(-c2ccncc2)nc2ccccc21)c1nc(CN2CCCCC2)cs1,27.8,?,1.0,?,2.51µM*,-6.4
O=C(CCC(=O)N1CCN(S(=O)(=O)c2ccc3ccccc3c2)CC1)NCC(F)(F)F,2.0,3.6%,-1.6,2.2%,1.6%,-10.5
COCCN1C(=O)c2ccc(C(=O)Nc3nccs3)cc2C1=O,44.6,2.3%,21.0,3.5%,24.8%,17.2
O=C(Nc1ccc2c(c1)OCO2)c1cn(Cc2ccc(F)cc2)nn1,36.6,39.2%,18.1,?,7.1%,41.8*
O=C(NC(=O)c1ccc(Cl)cc1)Nc1cc(N2CCCCC2)ncn1,-13.8,·,·,·,?,·
COc1ccc(Cl)cc1NC(=O)CN(C)C(=O)CSc1ccc2c(c1)OCCO2,29.4,?,·,36.5%,?,·
COc1ccc(-n2cc(-c3ccc(Br)cc3)[nH]c2=S)cc1,3.7,2.8%,10.4,3.5%,-8.8%,10.5
